# Bioassay records: PubChem, National Center for Advancing Translational Sciences (NCATS)
# Rows were chosen to be rich in hits. Some 10% of all compounds tested hit in one or more screens of this group.
# Six1-Eya2 inh = qHTS Assay for Inhibitors of the Six1/Eya2 Interaction; Homeobox protein SIX1 (Homo sapiens) + Protein phosphatase EYA2 (Homo sapiens), …; AlphaScreen GST-Six1/His-Eya2 binding, biochemical; hits give low values; activity change, % (no concentration beside the values); 360,000 compounds, 0.56% hits; AID 651725, 2012; in the data active = activity change below about -65%; inconclusive = mostly about -30% to -63%; note: % is set by controls: 0 for no effect and ±100 for the full control effect
#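 GST-Six1 + His-Eya2 (5X stock: 250/500 nM); Tris pH 8.0, 300 mM NaCl, 0.05% BSA, 0.02% Tween 20; GSH donor/Ni acceptor beads; 1 h 37 °C dark; AlphaScreen readout.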
# JMJD2A Tudor inh = qHTS Assay for Inhibitors of JMJD2A-Tudor Domain. 390,000 compounds, 4.4% hits. Lysine-specific demethylase 4A (Homo sapiens), O75164. AlphaScreen JMJD2A-Tudor / H3K4me3 peptide binding. Potency, µM (titrated, usually from 114 µM), for the others: at the highest dose activity change, negative = inhibition, usual class: inhibitors; note: potency is the fitted concentration of half-maximal effect; % is set by controls: 0 for no effect and ±100 for the full control effect; nearly all actives have a fitted effect of over 50% in size
# Target sequence (O75164 whole entry, looked up, the tested form may be a part): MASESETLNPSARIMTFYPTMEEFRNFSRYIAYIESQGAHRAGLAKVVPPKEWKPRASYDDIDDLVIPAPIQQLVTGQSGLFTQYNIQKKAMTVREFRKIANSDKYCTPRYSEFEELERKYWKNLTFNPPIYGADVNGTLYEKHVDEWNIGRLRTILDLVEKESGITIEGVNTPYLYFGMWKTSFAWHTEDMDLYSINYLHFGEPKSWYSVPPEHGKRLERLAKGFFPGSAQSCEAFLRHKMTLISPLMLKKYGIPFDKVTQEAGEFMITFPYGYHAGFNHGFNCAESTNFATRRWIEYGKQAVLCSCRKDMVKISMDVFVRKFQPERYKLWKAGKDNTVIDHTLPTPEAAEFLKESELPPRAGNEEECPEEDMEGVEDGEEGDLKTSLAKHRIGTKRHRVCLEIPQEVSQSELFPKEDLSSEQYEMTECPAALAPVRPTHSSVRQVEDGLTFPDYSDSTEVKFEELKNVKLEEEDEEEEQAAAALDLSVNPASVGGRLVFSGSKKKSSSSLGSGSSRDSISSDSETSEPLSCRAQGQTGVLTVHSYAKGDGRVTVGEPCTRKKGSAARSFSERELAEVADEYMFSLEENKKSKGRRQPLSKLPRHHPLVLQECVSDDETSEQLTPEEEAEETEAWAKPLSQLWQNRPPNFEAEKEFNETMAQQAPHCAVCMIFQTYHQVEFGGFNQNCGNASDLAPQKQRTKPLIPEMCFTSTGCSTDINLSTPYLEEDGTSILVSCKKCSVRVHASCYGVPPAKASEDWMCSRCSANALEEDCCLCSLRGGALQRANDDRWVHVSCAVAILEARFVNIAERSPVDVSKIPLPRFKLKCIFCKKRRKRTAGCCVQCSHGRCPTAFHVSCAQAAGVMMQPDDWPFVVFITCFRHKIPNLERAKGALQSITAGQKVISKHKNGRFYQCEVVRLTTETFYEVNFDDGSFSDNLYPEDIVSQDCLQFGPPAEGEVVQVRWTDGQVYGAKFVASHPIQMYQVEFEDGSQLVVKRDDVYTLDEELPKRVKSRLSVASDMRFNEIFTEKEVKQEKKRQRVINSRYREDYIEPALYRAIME
# CtBP-E1A blk = qHTS Assay for Inhibitors of the CtBP/E1A Interaction | CtBP / adenovirus E1A interaction (AlphaScreen) | AlphaScreen GST-E1A/His-CtBP binding, 1536-well; hits give low values | activity change, % (test concentration not listed) | 340,000 compounds, 0.49% hits; in the data active = activity change below about -65%; inconclusive = mostly about -30% to -63%; note: % is set by controls: 0 for no effect and ±100 for the full control effect
#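 Homogeneous bead-based format: GST-tagged E1A captured on glutathione donor beads, His-tagged CtBP on nickel acceptor beads; compounds precede bead addition by 2 h at 37 °C.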
# G9a block = qHTS Assay for Inhibitors of Histone Lysine Methyltransferase G9a; Potency, µM (doses to about 102 µM), for inactives: at the top dose activity, negative = inhibition, usual class: inhibitors; G9a H3K9 monomethylation, AlphaScreen, 2 h; Histone-lysine N-methyltransferase EHMT2 (Homo sapiens), Q96KQ7; 350,000 compounds, 8.8% hits; note: potency is the fitted concentration of half-maximal effect; % is set by controls: 0 for no effect and ±100 for the full control effect; nearly all actives have a fitted effect of over 75% in size
#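 Readings reflect AlphaScreen signal from monomethyl-H3K9 antibody detection. HMT at 20 nM; substrate b-H3K9 500 nM; cofactor SAM 20 uM; 2 h RT reaction; compounds tested as titrations in qHTS with 15 min preincubation.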
# HP1b chromo inh = HTS for Inhibitors of HP1-beta Chromodomain Interactions with Methylated Histone Tails. Potency, µM (top dose mostly 114 µM), inactives show at the highest dose activity change, negative = inhibition, most hits filed as inhibitors. AlphaScreen HP1-beta / biotin-H3K9me3 peptide binding. Chromobox protein homolog 1 (Homo sapiens), P83916. 390,000 compounds, 0.56% hits; note: potency is the fitted concentration of half-maximal effect; nearly all actives have a fitted effect of over 70% in size
#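 AlphaScreen: HP1-beta (50 nM) preformed 30 min with biotin-H3(1-18)K9me3 peptide (50 nM) in PBS pH 7.4, 0.01% Tween-20. Compound added for 30 min at RT, then streptavidin donor/nickel chelate acceptor beads (10 ug/mL) for 30 min.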
# BAZ2B block = qHTS Assay for Inhibitors of BAZ2B; AlphaScreen BAZ2B-H3K14Ac peptide displacement; Potency, µM (doses to about 114 µM), for the others: at the top dose activity change, negative = inhibition, actives largely listed as inhibitors; 360,000 compounds, 4.4% hits; AID 504333, 2011; note: potency is the fitted concentration of half-maximal effect; % is set by controls: 0 for no effect and ±100 for the full control effect; nearly all actives have a fitted effect of over 60% in size
#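 BAZ2B (50 nM) with biotin-H3(5-23)K14Ac peptide (50 nM) in PBS pH 7.4, 0.01% Tween-20, preformed 30 min, then compound 30 min at room temperature; top concentration 110uM. AlphaScreen streptavidin donor/nickel chelate acceptor beads (10 ug/mL final), 20 min dark, signal read.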
# An asterisk follows results filed as active; ? = inconclusive; / = no result shown; [ ] = remark or other dose. Unless noted, calls come from the whole dose curve; as a rule, active = well fitted inhibition curve with a large enough effect; inconclusive = small, poorly fitted or top-dose-only effect; inactive = no such curve, though single readings can be large or run the other way.
SMILES,Six1-Eya2 inh,JMJD2A Tudor inh,CtBP-E1A blk,G9a block,HP1b chromo inh,BAZ2B block
COc1ccc(CCNC(=O)CNS(=O)(=O)c2ccc(Cl)cc2)cc1,4.1,-7.2%,5.8,/,13.3%,/
Cc1ccc(/C=C2/NC(=O)N(c3ccccc3)C2=O)o1,-2.9,-30.8%,4.5,36.3%[0.501 µM],10.1%,56.2µM*
O=C(NNC(=S)Nc1ccc(Br)cc1)c1ccc(N2CCOCC2)c([N+](=O)[O-])c1,-26.3,?,-1.0,11.2µM*,?,-25.5%
COc1ccc(CC(=O)Oc2ccc(Cl)cc2Br)cc1S(=O)(=O)N1CCOCC1,-12.2,-24.8%,-0.3,?,22.0%,-6.0%
CN1CCN(c2ccc3c(c2)OC[C@@H](Cc2ccccc2)NS3(=O)=O)CC1,6.8,/,-11.0,/,/,/
O=C(c1ccc(CSc2nc3ccncc3[nH]2)cc1)N1CCCCC1,2.6,20µM*,0.7,25.1µM*,?,79.4µM*
O=C(Nc1cc(Br)c(O)c(Br)c1)c1cccc(NC(=O)c2ccco2)c1,-23.5,-28.7%,?,39.8µM*,8.9%,50.1µM*
Cc1ccc(OCC(=O)Nc2ccc3[nH]c(=O)sc3c2)cc1,/,5.1%,/,-3.5%[59 µM],40.2%,-0.7%
COc1ccc(OC)c(C2C(C(=O)c3ccc(C)o3)=C(O)C(=O)N2CCN2CCOCC2)c1 (stereo not given),-1.7,-15.9%,9.6,8.7%[0.0925 µM],4.1%,?
O=C(CN(C(=O)c1csnn1)c1cccc(C(F)(F)F)c1)NCCc1ccccc1,3.0,8.5%,0.2,-1.7%,60.1%,-17.5%
COc1ccc(S(=O)(=O)NCCc2sc(-c3ccccc3)nc2C)cc1OC,/,-7.1%,/,-3.9%[59 µM],23.8%[57 µM],-1.3%
COc1ccc(OCC(=O)N2CCc3c([nH]c4ccccc34)C2c2ccccn2)cc1 (stereo not given),3.1,56.2µM*,/,?,-13.0%,?
c1ccc(NN(Cc2ccccn2)c2ccccc2)cc1,-4.1,/,-11.8,/,/,/
O=C(COC(=O)/C=C/c1ccc(Cl)cc1)Nc1cccc(S(=O)(=O)NC2=NCCCCC2)c1,-6.7,-23.1%,-83.8*,/,19.2%,/
O=C(CCCN1C(=O)/C(=C\c2ccco2)SC1=S)Nc1ccc(O)cc1C(=O)O,?,22.4µM*,-28.1,10µM*,25.1µM*,14.1µM*
COc1cc(-c2cc(OC)c3c(C)oc(C)c3c(=O)c2)ccc1OC(=O)c1ccc(C)cc1,/,-34.4%,/,-27.9%[59 µM],23.5%,-30.9%
COCCN(C(=O)CN1CCc2ccccc2C1)c1c(N)n(Cc2ccccc2)c(=O)[nH]c1=O,0.9,-7.4%,2.0,39.8µM*,30.9%,4.6%
COC(=O)c1cc2oc3ccccc3c2n1Cc1ccccc1Cl,/,-2.9%,/,0.4%[59 µM],28.7%,12.7%
COC(=O)c1c(NC(=O)CN2C(=O)C(=O)N(CC(C)C)C2=O)sc2c1CCCCC2,-16.5,-27.2%,-3.9,4.6%[59 µM],-17.9%,-37.8%
CC(=O)N1CCN(c2ccc(NC(=O)c3ccc(C(C)(C)C)cc3)cc2)CC1,-3.3,-28.0%,3.5,11.2µM*,1.8%,-8.3%
Cc1nnc(N2C(=O)C(=O)/C(=C(\O)c3ccc4c(c3)CC(C)O4)C2c2ccccc2)s1 (stereo not given),3.9,-28.8%,4.9,6.9%,12.1%[57 µM],-25.9%
CCOC(=O)C(Sc1nnc2c3ccccc3n(CC)c2n1)C(=O)OCC,?,-9.6%,-71.8*,?,10.3%,9.7%
O=c1c(O)c(-c2cccs2)oc2ccccc12,10.2,-6.7%,-7.2,17.8µM*,27.5%,8.7%
Cc1nn2c(-c3cccc(NC(=O)c4ccco4)c3)nnc2c2ccccc12,-69.4*,-14.9%,-88.3*,-33.9%[12.7 µM],16.8%,7.5%
